System: thyroid hormone receptor (endogenous TRα and TRβ)
Parameters: species or system GH3-TRE-Luc (rat pituitary); GH3-TRE-Luc luciferase reporter, antagonist mode against 1 nM T3, loss of signal, qHTS
Conditions: read-out: Average AC50 (uM) GH3-TRE-Antag, antagonist mode, 1 nM T3, no GH3 cytotoxicity hit

SMILES	AC50 [µM]
Brc1cc(Oc2cc(Br)c(Br)c(Br)c2Br)c(Br)c(Br)c1Br [Octabromodiphenyl ether]	10.5
Brc1cc(-c2ccc(Br)c(Br)c2Br)cc(Br)c1Br [Polybrominated biphenyls (PBB)]	51.8
O=C(/C=C/c1ccc([N+](=O)[O-])cc1)c1ccccc1 [4-Nitrochalcone]	49.3
Cc1cccc(Nc2ccccc2)c1 [3-Methyl-N-phenylaniline]	45
CN1C(=O)[C@@H](NC(=O)c2cc3ccccc3[nH]2)N=C(c2ccccc2)c2ccccc21 [Devazepide]	6.13
C(COCC1CO1)OCC1CO1 (centres unmarked) [Ethylene glycol diglycidyl ether]	38
CCC(C)COC(=O)CC(C)C (centres unmarked) [2-Methylbutyl isovalerate]	71.8
CC1(C)[C@H](C(=O)OCc2coc(Cc3ccccc3)c2)[C@@H]1/C=C1\CCSC1=O [Kadethrin]	48.4
CC(C)CCCCCCCCCCCCCCC(=O)O [Isooctadecanoic acid]	16.3
Fc1ccc([C@@]2(Cn3cncn3)O[C@@H]2c2ccccc2Cl)cc1 (racemic) [Epoxiconazole]	41.2

Same assay, conditions: read-out: Average AC50 (uM) GH3-TRE-Antag, antagonist mode, 1 nM T3, no GH3 cytotoxicity hit, Average AC50 (uM) GH3-TRE-Antag, 24 h

SMILES	AC50 [µM]
CC(C)n1c(/C=C/[C@H](O)C[C@H](O)CC(=O)O)c(-c2ccc(F)cc2)c2ccccc21 (racemic) [Fluvastatin]	45.3
CCCCCC[n+]1ccccc1 [1-Hexylpyridinium bromide]	62.1
CCCCCCCCn1cc[n+](C)c1 [1-Methyl-3-octylimidazolium hexafluorophosphate]	33
CC(C)c1c(C(=O)Nc2ccccc2)c(-c2ccccc2)c(-c2ccc(F)cc2)n1CC[C@@H](O)C[C@@H](O)CC(=O)O [Atorvastatin calcium]	14.2

— article PMC6792352, “Limited Chemical Structural Diversity Found to Modulate Thyroid Hormone Receptor in the Tox21 Chemical Library” (Environmental Health Perspectives, 2019)
